MEP2 TOR yeast: yeast TOR pathway MEP2-GFP modulation; S. cerevisiae MEP2-GFP strain, flow cytometry GFP, 3 h; 100% = DMSO control level; GFP response vs DMSO, % at 10 µM; 0.51% of 330,000 active;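 active = GFP response versus DMSO above a set limit, roughly screen mean plus 3 SD, cut at about 180% in these data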;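 note: median GFP fluorescence of the barcode-gated MEP2-GFP cells per well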
RPL19A TOR yeast: yeast TOR pathway RPL19A-GFP modulation; S. cerevisiae RPL19A-GFP strain, flow cytometry, 3 h; hits give low values; percent response vs DMSO, % at 10 µM; 0.3% of 330,000 active;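 active = percent response vs DMSO below 50%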;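 note: median channel GFP fluorescence of the barcoded RPL19A-GFP strain; lower means less RPL19A-GFP as with rapamycin TOR inhibition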
CIT2 TOR yeast: yeast TOR pathway CIT2-GFP modulation. S. cerevisiae CIT2-GFP strain, flow cytometry, 3 h; 100 means same as DMSO wells. GFP response vs DMSO, % at 10 µM. 0.065% of 320,000 active. AID 2029;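 active = GFP response relative to DMSO above a set limit, near the screen mean plus 3 SD, cut at about 150% in these data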;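 note: ratio of well median GFP fluorescence to mean of DMSO wells on the plate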
LAP4 TOR yeast: alters LAP4-GFP fluorescence in TOR pathway yeast screen | 0.34% of 320,000 active | S. cerevisiae LAP4-GFP multiplex, flow cytometry GFP, 3 h; median GFP as percent of DMSO wells | GFP response vs DMSO, % at 10 µM;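 active = GFP response vs DMSO above a set limit, about the screen mean plus 3 SD, cut at about 150% in these data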
AGP1-GFP MLPCN: yeast TOR pathway AGP1-GFP modulation; S. cerevisiae AGP1-GFP multiplex flow cytometry, 3 h; GFP as percent of DMSO wells; GFP response vs DMSO, % at 10 µM; 0.02% of 320,000 active;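 active = GFP response relative to DMSO above a set limit, near screen average plus 3 SD, cut at about 150% in these data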;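 note: median GFP channel fluorescence of the gated AGP1 strain per well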
LAP4 cherry2: second confirmation of modulators of TOR reporter LAP4-GFP in yeast. shares compounds with LAP4 TOR yeast. S. cerevisiae LAP4-GFP strain, flow cytometry GFP, 3 h. GFP response vs DMSO, % at 10 µM. 20% of 590 active. AID 2621;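 active = GFP signal as percent of the solvent control above about 150%, meaning raised reporter expression, limit read from the data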
MEP2 cherry2: yeast MEP2-GFP modulation, second cherry pick; S. cerevisiae MEP2-GFP strain, flow cytometry GFP, 3 h; 10% of 590 active; shares compounds with LAP4 TOR yeast; GFP response vs DMSO, % at 10 µM; AID 2622;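 active = GFP signal above 150% of the solvent control wells, that is a rise of more than half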;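 note: median channel GFP fluorescence of all gated yeast cells per well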
RPL19A GFP CP2: second confirmation of modulators of TOR reporter RPL19A-GFP in yeast | shares compounds with LAP4 TOR yeast | 3% of 590 active | GFP response vs DMSO, % at 10 µM | S. cerevisiae RPL19A-GFP strain, flow cytometry GFP, 3 h; hits give low values; 100% means same as DMSO wells;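 active = under 65% GFP response relative to DMSO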;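 note: median GFP channel fluorescence per well over the all cells gate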
CIT2 GFP CP2: second confirmation of modulators of TOR reporter CIT2-GFP in yeast; 8% of 590 active; S. cerevisiae CIT2-GFP strain, flow cytometry GFP, 3 h; DMSO control wells read 100%; shares compounds with LAP4 TOR yeast; GFP response vs DMSO, % at 10 µM;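 active = GFP response vs DMSO above about 150%, limit read from the data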;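 note: median green fluorescence per well over all gated yeast cells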
AGP1 GFP CP2: second confirmation of modulators of TOR reporter AGP1-GFP in yeast; S. cerevisiae AGP1-GFP strain, flow cytometry GFP, 3 h; percent response vs DMSO, % at 10 µM; shares compounds with LAP4 TOR yeast; 590 tested, under 10 active;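 active = over 150 percent of DMSO response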;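 note: median GFP channel fluorescence over all cells without mother daughter split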
s288c autofluor: counter-screen for compound autofluorescence in yeast s288c cells; shares compounds with LAP4 TOR yeast; S. cerevisiae s288c, 520 nm autofluorescence, flow cytometry, 3 h; hits give high values; zero means same as solvent-only cells; fluorescence change (kMESF span) at 33 µM; 610 tested, under 10 active; AID 2757;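 active = fluorescence span over the dose series, or activity score, above about 33, limit read from the data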
s288c autofl DR: TOR screen hit shows autofluorescence in yeast s288c | fluorescence change (span) at 33 µM | S. cerevisiae s288c parental, compound autofluorescence, flow cytometry, 3 h | shares compounds with LAP4 TOR yeast | AID 488829 | 110 tested, under 10 active;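 active = fluorescence change span, or the activity score built from it, above 25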
TORC1 bypass: stops wildtype yeast growth while TORC1 bypass cells still grow; shares compounds with LAP4 TOR yeast; S. cerevisiae BY4741 spot growth rating, 48-72 h; hits give low values; growth rating (0-3) at 30 µM; 120 tested, under 10 active;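 active = growth rating at most 1 for wild type yeast while the TORC1 bypass strain still grows fully, rated 3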
Large screens that a line does not name were inactive (follow-up assays come after a bar, where shown). Shown are actives, neighbours in structure and some others; about 0.92% of the full set was active somewhere.

Cc1sc(/C=C2\C(=O)ON=C2c2ccccc2)cc1Br	none | LAP4 cherry2 inactive | MEP2 cherry2 inactive | RPL19A GFP CP2 inactive | CIT2 GFP CP2 inactive | AGP1 GFP CP2 inactive | s288c autofluor inactive
O=c1c2cc(Cl)ccc2nc(-c2ccccc2Cl)n1O	none | LAP4 cherry2 inactive | MEP2 cherry2 inactive | RPL19A GFP CP2 inactive | CIT2 GFP CP2 inactive | AGP1 GFP CP2 inactive
CN(C)c1ccc(N=Cc2nc(-c3ccccc3)oc2OC(=O)c2ccccc2)cc1	none | s288c autofluor inactive
CC(=O)Oc1oc(-c2ccccc2)nc1C=Nc1ccc(N(C)C)cc1	none | s288c autofluor inactive
CCOC(=O)Cc1csc(NC(=O)/C=C/c2ccc(Cl)cc2)n1	none
c1ccc(-c2nnc(-c3ccccn3)nn2)nc1	none
CNc1nc(N)c([N+](=O)[O-])c(Nc2ccc(F)cc2)n1	none (no result: MEP2 TOR yeast, RPL19A TOR yeast, CIT2 TOR yeast, LAP4 TOR yeast, AGP1-GFP MLPCN) | s288c autofl DR inactive | TORC1 bypass inactive
CS(=O)(=O)c1ccc(Sc2nc3ccccc3s2)c([N+](=O)[O-])c1	none
O=C(C1CC1)N1CCc2cc(Br)cc(S(=O)(=O)NCCN3CCOCC3)c21	none
COc1ccccc1-c1nc2s/c(=C\c3cccs3)c(=O)n2n1	LAP4 TOR yeast 180 | LAP4 cherry2 inactive | MEP2 cherry2 inactive | RPL19A GFP CP2 inactive | CIT2 GFP CP2 inactive | AGP1 GFP CP2 inactive | s288c autofluor inactive
O=C(CN(C1CCCCC1)C1CCCCC1)N1CCc2ccccc2C1	none
C=C1CCN(Cc2ccccc2)S(=O)(=O)c2ccccc21	LAP4 TOR yeast 163 | LAP4 cherry2 inactive | MEP2 cherry2 inactive | RPL19A GFP CP2 inactive | CIT2 GFP CP2 inactive | AGP1 GFP CP2 inactive
Cc1c(C)n2c(SCC(=O)NCc3ccc4c(c3)OCO4)nnc2[nH]c1=O	none
CCOC(=O)Cn1cnc2c(nnn2-c2cccc(OC)c2)c1=O	none
COc1ccc(NC(=O)CN(C)C(=O)C2(c3ccccc3)CCCC2)cc1	LAP4 TOR yeast 152 | LAP4 cherry2 inactive | MEP2 cherry2 inactive | RPL19A GFP CP2 inactive | CIT2 GFP CP2 inactive | AGP1 GFP CP2 inactive
CCC(NS(=O)(=O)c1ccc2c(c1)Cc1cc(S(=O)(=O)NC(CC)C(=O)O)ccc1-2)C(=O)O (stereo unspecified)	none
O=[N+]([O-])c1ccc(O)c(/C=N/Nc2ccccn2)c1	LAP4 TOR yeast 237 | LAP4 cherry2 284 | MEP2 cherry2 180 | RPL19A GFP CP2 inactive | CIT2 GFP CP2 inactive | AGP1 GFP CP2 inactive | s288c autofluor inactive
O=C(NNC(=O)C1CCCC1)c1cc([N+](=O)[O-])cc([N+](=O)[O-])c1	none
COc1ccccc1OCC(O)CNCc1ccc2c(c1)OCO2 (stereo unspecified)	none
O=c1cc(C(F)(F)F)[nH]c2c(C(F)(F)F)cccc12	none
CSc1cccc(NC(=O)C2CCCN(S(=O)(=O)c3ccc(F)cc3)C2)c1 (stereo unspecified)	none
CCN(CC)CCn1c(=S)[nH]c2ccc(Br)cc2c1=O	none
COc1cc(C(=O)O/N=C2\C=CC(=O)C=C2C)cc(OC)c1OC	none
Cc1ccc(-c2onc3ccc(C=O)cc23)cc1	none
CCOC(=O)c1c(C)oc2c1c(C(c1cccnc1)N1CCOCC1)c(O)c1ccccc12 (stereo unspecified)	LAP4 TOR yeast 160 | s288c autofluor inactive | s288c autofl DR inactive | TORC1 bypass inactive
COc1ccc(-c2n[nH]c(C)c2-c2ccc(Cl)cc2)c(O)c1	none | LAP4 cherry2 inactive | MEP2 cherry2 inactive | RPL19A GFP CP2 inactive | CIT2 GFP CP2 inactive | AGP1 GFP CP2 inactive
Oc1oc(-c2ccccc2)nc1C=Nc1ccccc1	none
O=C(COC(=O)CNC(=O)c1cccc(OC(F)F)c1)NNC(=O)c1ccccc1	none
CCCOC(=O)c1ccc(NC(=O)CC(C)(C)C)cc1	none
Cc1ccc(-n2ncc3c2CC(C)(C)CC3NC(=O)c2c(C)noc2C)cc1 (stereo unspecified)	none
Cc1ccc(/C(N)=N/OC(=O)c2ccc(F)cc2)cc1	CIT2 TOR yeast 170 | s288c autofluor inactive
COc1ccccc1N=Cc1nc(-c2ccccc2)oc1OC(C)=O	none | s288c autofluor inactive
CC(=O)c1cc2c(cc1NS(=O)(=O)c1ccccc1)OCO2	none
Cc1[nH]n(-c2ccccc2)c(=O)c1C(c1ccccc1[N+](=O)[O-])C(C#N)C#N (stereo unspecified)	LAP4 TOR yeast 168 | s288c autofluor inactive
COc1ccc(N(CC(=O)N/N=C/c2ccc(OC)cc2OC)S(=O)(=O)c2ccccc2)cc1	none
COc1ccc(CNC(=O)c2cc3cccc(O)c3oc2=N)cc1	none
CCC1CCCCN1C(=O)C(=O)c1cn(CC(=O)N(CC)CC)c2ccccc12 (stereo unspecified)	CIT2 TOR yeast 181 | LAP4 cherry2 inactive | MEP2 cherry2 inactive | RPL19A GFP CP2 inactive | CIT2 GFP CP2 inactive | AGP1 GFP CP2 inactive
O=C(Nc1nc(-c2ccccc2)cs1)c1cccs1	none (no result: AGP1-GFP MLPCN)
